Compounds without any hit were thinned out: in the full panel of roughly 83,000, 20% have a hit.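 Activity criterion: percent growth below 10, measured after cells in 96-well plates were exposed to a single compound concentration for 48 hours.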
Experiments:
Test in all cases: NCI-60 one-dose screen, 48 h (100 = growth as untreated, 0 = no growth, -100 = all killed)
Settings in all cases: 10 µM
[1] = test system: NCI-H23 lung
[2] = test system: NCI-H226 lung
[3] = test system: NCI-H322M lung
[4] = test system: HOP-62 NSCLC
[5] = test system: NCI-H460 lung
[6] = test system: A549/ATCC NSCLC
[7] = test system: 786-0 renal
[8] = test system: COLO 205 colon
[9] = test system: DU-145 prostate
[10] = test system: K-562 leukemia
[11] = test system: MALME-3M melanoma
[12] = test system: MDA-MB-231 breast
[13] = test system: RXF 393 renal
[14] = test system: SF-268 CNS
[15] = test system: SF-295 CNS
[16] = test system: SF-539 CNS
[17] = test system: M14 melanoma
[18] = test system: NCI-H522 lung
[19] = test system: UACC-257 melanoma

Measured: growth

CC(C)(C)n1nc(C2CC2)c(Br)c1NC(=O)c1ccccc1F
inactive: [1] 117% | [2] 102% | [3] 98.3% | [4] 92.5% | [5] 102% | [6] 93% | [7] 99.6% | [8] 104% | [9] 121% | [10] 91.6% | [11] 107% | [12] 100% | [13] 114% | [14] 112% | [15] 94.9% | [16] 100% | [17] 102%

O=C1OC[C@H]2[C@H](c3ccc(O)c(O)c3)c3cc(O)c(O)cc3C[C@H]12
inactive: [1] 13.4% | [2] 116% | [3] 130% | [4] 130% | [5] 122% | [18] 19.4% | [7] 110% | [8] 108% | [9] 108% | [10] 180% | [11] 140% | [12] 129% | [14] 116% | [15] 124% | [16] 122% | [19] 147% | [17] 120%

COC(=O)c1ccc(NC(=O)CCl)cc1
inactive: [1] 85.3% | [2] 118% | [3] 95.7% | [4] 88.5% | [5] 47.5% | [6] 79.2% | [7] 93.5% | [8] 103% | [9] 103% | [10] 70.9% | [11] 79.9% | [12] 64.9% | [13] 95.7% | [14] 89.5% | [15] 69.3% | [16] 96.7% | [19] 60.4% | [17] 90.4%

O=C(Nc1ccccc1)OCCc1ccccc1
inactive: [1] 108% | [2] 103% | [3] 116% | [4] 103% | [5] 103% | [6] 102% | [7] 97.2% | [8] 119% | [9] 108% | [10] 114% | [11] 107% | [12] 119% | [13] 93.3% | [14] 111% | [15] 80.9% | [16] 99% | [17] 110%

O=C1OC(c2ccc(F)cc2)CC1CN1CCOCC1 (configuration not stated)
inactive: [1] 98.8% | [2] 107% | [3] 102% | [4] 101% | [5] 108% | [6] 100% | [7] 105% | [8] 93.1% | [9] 106% | [10] 113% | [11] 95.6% | [12] 105% | [13] 111% | [14] 104% | [15] 89.9% | [16] 96.9% | [17] 104%

O=C(NCO)c1ccccc1
inactive: [1] 109% | [2] 101% | [3] 91.6% | [4] 97.8% | [5] 105% | [6] 106% | [7] 108% | [8] 106% | [9] 99.8% | [10] 94.5% | [11] 91.3% | [12] 117% | [13] 119% | [14] 103% | [15] 110% | [16] 108% | [19] 111% | [17] 106%

CC1(C)/C(=C\CO)C2CCC1C2 (configuration not stated)
inactive: [1] 103% | [2] 98.1% | [3] 103% | [4] 96.8% | [5] 115% | [18] 88.8% | [7] 101% | [8] 111% | [9] 120% | [10] 105% | [11] 103% | [12] 112% | [13] 113% | [14] 111% | [15] 120% | [16] 109% | [19] 132% | [17] 103%

O=[N+]([O-])c1ccc(Cl)c(S(=O)(=O)O)c1
inactive: [1] 103% | [2] 109% | [3] 136% | [4] 103% | [5] 108% | [6] 102% | [7] 110% | [8] 118% | [9] 109% | [10] 100% | [11] 120% | [12] 110% | [13] 126% | [14] 105% | [15] 112% | [16] 97.8% | [19] 96.6% | [17] 107%

CC(CC(=O)c1ccccc1)c1ccccc1 (configuration not stated)
inactive: [1] 106% | [2] 98.4% | [3] 90.6% | [4] 119% | [5] 104% | [18] 84.1% | [7] 96.8% | [8] 123% | [9] 112% | [10] 102% | [11] 93% | [12] 119% | [14] 110% | [15] 95.8% | [16] 105% | [19] 94.1% | [17] 119%
